This passage reports Potency results from PubChem BioAssay AID686978 (National Center for Advancing Translational Sciences (NCATS), 2013).

The campaign covered roughly 420,000 compounds. About 64,000 (15%) were called active. Not shown: some 27% with an inconclusive outcome. Calls come from the whole dose curve; as a rule, active = well fitted inhibition curve with a large enough effect; inconclusive = small, poorly fitted or top-dose-only effect; inactive = flat fitted curve, though single readings scatter. A selection follows. Where a call stands in place of a potency, no number is given.
Potency is the fitted concentration of half-maximal effect.

The assay can be described thus: qHTS for Inhibitors of human tyrosyl-DNA phosphodiesterase 1 (TDP1): qHTS in cells in absence of CPT. Note: nearly all actives have a fitted effect of over 55% in size. The conditions noted are these: DT40 Tdp1-/- hTDP1 cells, no CPT, ATP luminescence, 48 h; activity change, negative = growth inhibition: at 46.2 µM (top of the series). An outline of the steps: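 DT40 Tdp1-/-;hTDP1 cells, no CPT (DMSO vehicle only), 400 cells/well; compounds pin-transferred; ≥48 hr, 37 °C; CellTiter-Glo 30 min RT dark, luminescence read.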
In general terms: Quantitative high-throughput screening tests each substance at several concentrations.
As for `CCS(=O)(=O)N1CCC(n2c(C)nc3cccnc32)CC1`, the Potency entry is “inactive”. As to `Nc1cc2c(cc1Br)-c1ccc(F)cc1C2=O`, the Potency entry is “inactive”. The result for `CC1(C)O[C@H]2CC(=O)OCC23[C@H]2CC[C@@]4(C)[C@H](c5ccoc5)OC(=O)[C@H]5O[C@]54[C@]2(C)C(=O)C[C@@H]13` (stereo partly specified) reads “inactive”.

With `Brc1cccc(-c2nnc3n2CCC3)c1`, the Potency entry is “inactive”. The entry for `O=C(O)c1cc(S(=O)(=O)Nc2ccc3cn[nH]c3c2)ccc1Br` is “inactive”. In the case of `N#CCSc1ccccc1NC(=O)CN1C(=O)NC(CCc2ccccc2)C1=O` (stereo unspecified), the Potency result was “inactive”. For the molecule `COC(=O)[C@]1(C)N[C@H](c2ccc(-c3ccc(Cl)c(Cl)c3)cc2)[C@@H]2C(=O)N(C)C(=O)[C@@H]21`, the Potency was 16.4 µM (active). Consider `CC1CCN(c2ccc(C(=O)Nc3nnc(C4CC4)s3)cc2[N+](=O)[O-])CC1`, for which the Potency entry is “inactive”. The entry for `CC(=O)c1cnc(SCC(=O)O)nc1C` is “inactive”. Regarding `Cn1c(NCc2cccnc2)nc2cc(-c3ccc(F)cc3)sc2c1=O`, the Potency result is “inactive”. `CCCN(CC(=O)Nc1ccc(OC)c(OC)c1)CC(=O)Nc1ccc(F)c(F)c1F`: the Potency result was “inactive”. Take `Cn1c(=O)c(C(=O)O)nn(-c2ccccc2)c1=O`: the Potency was 16.4 µM (active). As to `Cn1c(=O)c2cc(NC(=O)NCCc3cccs3)ccc2n1Cc1cccc(C(F)(F)F)c1`, the Potency was 23.1 µM (active). Take `COc1cc(OC)c(/C=N/NC(=O)c2ccc([N+](=O)[O-])cc2)cc1Br`: the Potency entry is “inactive”. For `COc1ccccc1CNC(=O)c1ccc(SC)cc1OC`, the Potency was 15.8 µM (active). Take `COc1ccc(CNC(=O)c2ccc(NC(=O)N3CC4CCCN4c4ccccc43)cc2)cc1` (stereo unspecified): the Potency was 20.6 µM (active).

Regarding `O=C(C1CC(=O)N(C2CCCC2)C1)N1CCN(c2cccc(C(F)(F)F)c2)CC1` (stereo unspecified), the Potency is 11.6 µM (active).

On to `CC(=O)Nc1cccc(-c2ccnc3c2CC(C)(C(=O)NCc2ccccc2)O3)c1` (stereo unspecified), for which the Potency is 0.92 µM (active).

Consider `O=C(CSc1nnc(-c2cccnc2)n1Cc1ccco1)c1ccc(Cl)cc1`, for which the Potency is 25.9 µM (active). Take `CN(Cc1cccs1)C(=O)Cc1c[nH]c2ccccc12`: the Potency result is “inactive”.

Regarding `CCn1c2ccccc2c2nnc(SCC(=O)O)nc21`, the Potency result is “inactive”.

With `CN1C[C@@H](CO)O[C@@H](n2cnc3c(N4CCN(CCO)CC4)ncnc32)C1`, the Potency entry is “inactive”. For the molecule `CC(C)(C)NC(=O)NC(=O)COC(=O)C1(C)CC1(Cl)Cl` (stereo unspecified), the Potency result was “inactive”. Consider `O=C(O)CCC(=O)N(Cc1cccs1)Cc1cccs1`, for which the Potency result is “inactive”. As for `O=C(c1cc(COc2ccc(F)cc2F)on1)N1CCOCC1`, the Potency entry was “inactive”. In the case of `CCN1C(=O)/C(=C\N2CCN(c3cccc(Cl)c3)CC2)SC1=S`, the Potency is 16.4 µM (active).

For `COc1ccc(NC(=O)C2CCCN(S(=O)(=O)c3c(C)[nH]c(=O)[nH]c3=O)C2)c(OC)c1` (stereo unspecified), the Potency entry is “inactive”. Turning to `CNc1[nH]ncc1[N+](=O)[O-]`, the Potency result is “inactive”. In the case of `COC(=O)Nc1ncc(CN2CCCCC2)s1`, the Potency result is “inactive”.

Take `CCOC(=O)c1ccccc1NC(=O)CCc1c(C)nc2c(c1C)c(=O)n(C)c(=O)n2C`: the Potency entry is “inactive”. On to `Cc1ccc(C(=O)Oc2ccc(C(=S)N3CCOCC3)cc2)cc1`, for which the Potency entry is “inactive”.

On to `COc1cccc(-n2c(N)cc(=O)nc2SCC(=O)Nc2cc(C)on2)c1`, for which the Potency result was “inactive”. As for `CCOC(=O)c1cc2c(nc1NC(=S)Nc1ccccc1)CC(C)(CC)OC2` (stereo unspecified), the Potency result is “inactive”. `Cc1cc(NC(=O)CCC(=O)N(CC(=O)NC2CCCC2)c2ccc(F)cc2)no1`: the Potency entry is “inactive”. With `O=C(CSc1ncnc2c1oc1ccccc12)NC1CCCC1`, the Potency result is “inactive”. Consider `c1ccc(-c2cc(-c3nnc4sc(-c5ccccn5)nn34)[nH]n2)cc1`, for which the Potency was 13 µM (active).

With `O=C(CCSc1ccccc1)NCCSc1ccccn1`, the Potency result is “inactive”. `Cn1nnnc1SCC(=O)NNC(=O)c1ccc(Br)cc1`: the Potency result is “inactive”. Turning to `Cc1ccc([C@@H]2CC(=O)[C@@H]3CN(S(=O)(=O)c4ccc(C)cc4)[C@H](c4ccccc4F)C[C@@H]3N2S(=O)(=O)c2ccc(Cl)cc2)cc1`, the Potency result is “inactive”. In the case of `CC(=O)Nc1ccc(NC(=O)CCCNC(=O)c2ccc(Cl)cc2)cc1`, the Potency entry was “inactive”. Regarding `COc1ccc(NC(=O)Cn2c(=O)cc(C)c3c(C)nn(-c4cccc(Cl)c4C)c32)cc1OC`, the Potency entry was “inactive”. `CC1(C)CC(CNCCC(c2ccc(F)cc2)c2ccco2)CCO1` (stereo unspecified): the Potency is 14.6 µM (active). In the case of `COC(=O)c1ccc(COC(=O)c2c(C)nn(Cc3ccccc3Cl)c2Cl)o1`, the Potency entry was “inactive”. For the molecule `O=C(CSc1cccc[n+]1[O-])c1ccc(-c2ccccc2)cc1`, the Potency is 0.82 µM (active). The result for `CCOCCCNC(=O)C(NC(=O)c1ccc(=O)[nH]c1)c1ccc(Cl)cc1` (stereo unspecified) reads “inactive”; that for `CC(C)CC(=O)c1c[nH]c(C(=O)NCc2ccccc2)c1`, “inactive”; that for `CC(=O)c1sc(N2C(=O)c3oc4ccccc4c(=O)c3C2c2ccc(C)cc2)nc1C` (stereo unspecified), “inactive”. With `Cc1ccc(NC(=O)C(C)OC(=O)C2CC3CCCC(C2)C3=O)cc1S(=O)(=O)N1CCOCC1` (stereo unspecified), the Potency entry was “inactive”.

For the molecule `CC(C)(C)n1nnnc1C(c1ccc(F)cc1)N1CCN(Cc2ccc3c(c2)OCO3)CC1` (stereo unspecified), the Potency entry was “inactive”. In the case of `Cc1cccc(NC(=O)c2ccc3nsnc3c2)c1C`, the Potency result is “inactive”. Consider `Brc1ccc(-c2noc(-c3ccccc3)n2)o1`, for which the Potency entry was “inactive”.

`CC(=O)[C@@]12O[C@@H]1C[C@H]1[C@@H]3CC[C@H]4C[C@@H](O)CC[C@]4(C)[C@H]3CC[C@@]12C`: the Potency result was “inactive”. Consider `O=C(CSC1CC(=O)N(CCc2ccccc2)C1=O)Nc1ccc(Cl)cc1` (stereo unspecified), for which the Potency entry is “inactive”.

For `Cc1cc(=O)oc2cc(OC(C)C(=O)NCCc3ccc(S(N)(=O)=O)cc3)ccc12` (stereo unspecified), the Potency entry was “inactive”. The result for `O=C(CCNC(=O)c1ccc(Br)cc1)Nc1cccc(S(=O)(=O)N2CCCCC2)c1` reads 18.4 µM (active); that for `CCCn1c(C(O)c2cc(OC)ccc2OC)nc2ccccc21` (stereo unspecified), “inactive”; that for `COc1ccc(-c2onc(C)c2C)cc1S(=O)(=O)NCc1cccs1`, 18.4 µM (active). Take `CCc1c(C)[nH]c(=S)c(C#N)c1C`: the Potency result is “inactive”. Turning to `CCc1nnc(NC(=O)c2cc(S(=O)(=O)N3CCCCC3)ccc2C)s1`, the Potency entry was “inactive”. As for `CC(=O)C[C@@H](O)CC(=O)[C@H]1OC(=O)CCCCCCc2ccccc21`, the Potency entry is “inactive”. Turning to `COc1cc(/C=N\NC(=O)c2nonc2N)c(OC)cc1Br`, the Potency was 29.1 µM (active). The result for `Cc1cc(/C=C2/NC(=O)NC2=O)c(C)n1-c1cccnc1` reads “inactive”. The result for `O=C(CSc1ncn[nH]1)Nc1nc2c(F)c(F)c(F)cc2s1` reads “inactive”; that for `COC(=O)c1cc(=O)n(-c2c(Cl)cc(C(F)(F)F)cc2Cl)[nH]1`, “inactive”; that for `CCCOC(=O)Nc1sc2c(c1C(=O)OCC)CCC2`, “inactive”.

Consider `CC(C)CC(=O)N1CCN(Cc2cccc(Cl)c2)CC1`, for which the Potency result was “inactive”. Consider `Cc1ccc(S(=O)(=O)N(C)C)cc1NC(=O)COC(=O)C1COc2ccccc2O1` (stereo unspecified), for which the Potency entry is “inactive”. With `Cc1ccc(Nc2nc(CSc3nnnn3-c3ccccc3)cc(=O)[nH]2)cc1`, the Potency was 18.4 µM (active). As for `O=S(=O)(NN=C1CCCCCCC1)c1ccc(Br)cc1`, the Potency result is “inactive”. Turning to `CCCOc1ccc(N/C=C/C(=O)C(C)(C)C)cc1`, the Potency result is “inactive”.

For `COc1ccc(CC(N)C(=O)NC2C(O)[C@H](n3cnc4c(N(C)C)ncnc43)O[C@@H]2CO)cc1` (stereo partly specified), the Potency is 22.1 µM (active). For `COc1ccc(S(=O)(=O)N(CC(=O)NCc2ccco2)c2ccc(F)cc2)cc1`, the Potency entry was “inactive”. The entry for `CCCCOc1ccc(-c2ncc(C(=O)OCC)c(N)n2)cc1` is “inactive”; for `CCc1ccccc1OCCSc1nc(-c2cccs2)nc2cc(=O)[nH]n12` it is “inactive”. In the case of `CS(=O)(=O)N(CC(=O)N1CCCCCC1)c1cccc(Cl)c1Cl`, the Potency result is “inactive”.

In the case of `COc1cccc(NC(=O)N(Cc2cn(C)c3ccccc23)C2CCCCCC2)c1`, the Potency is 5.8 µM (active).

Consider `CCOC(=O)n1c(SCC(=O)N(CC)CC)nc2ccccc21`, for which the Potency result was “inactive”. On to `O=C(NNC(=O)c1cccc(S(=O)(=O)Nc2ccc(Cl)cc2)c1)c1ccc(=O)[nH]c1`, for which the Potency entry was “inactive”. The entry for `CC1CCN(CCC(=O)Nc2ccccc2)CC1` is “inactive”; for `COC(=O)C1CC2=C(CC(C)(C)CC2=O)N(c2ccccc2)C1=O` (stereo unspecified) it is “inactive”; for `O=C(OCc1cn([C@H]2C[C@H](c3ccccc3)N(C(=O)c3cccs3)C[C@@H]2O)nn1)c1ccccc1` it is 18.4 µM (active). `COc1ccc(CCNC(=O)/C(C#N)=C2\N=C(NC(=O)c3cccs3)c3ccccc32)cc1`: the Potency was 10.3 µM (active). For `O=C(NC(=S)NC1CCSC1=O)c1ccccc1F` (stereo unspecified), the Potency entry was “inactive”. The entry for `Cc1ccc(S(=O)(=O)NCCC(=O)NNC(=O)C2COc3ccccc3O2)cc1` (stereo unspecified) is “inactive”. Consider `O=C(CNC(=O)c1ccccc1Br)NNC(=O)c1cccs1`, for which the Potency entry is “inactive”. For the molecule `CCn1c(SCC(=O)N(C)C2CCS(=O)(=O)C2)nnc1-c1cccs1` (stereo unspecified), the Potency entry was “inactive”. The entry for `CCC(=O)NCc1cc(-c2nn(C)c(=O)c3ccccc23)ccc1OC` is “inactive”. For `CC1CN(C(=O)CCC(=O)NC2CCN(Cc3ccccc3)CC2)c2ccccc2O1` (stereo unspecified), the Potency result was “inactive”. For the molecule `C/C(CC(=O)Nc1ccc(Cl)cc1)=N\NC(=O)C(=O)NCCO`, the Potency result was “inactive”.

Regarding `O=C(CC(=O)c1cccnc1)c1ccccc1`, the Potency was 20.6 µM (active). As for `Cc1ccc(Sc2ccc(NC(=O)c3ccc(F)cc3)cc2C#N)cc1`, the Potency was 11.6 µM (active). For the molecule `Cc1ccc(S(=O)(=O)N2CCC(C(=O)N[C@@H](C)C(=O)NCc3ccccc3)CC2)cc1`, the Potency entry is “inactive”. Turning to `COC(=O)c1ccc(C(=O)OC)c(NC(=S)N2CCCCC2)c1`, the Potency result is “inactive”. For the molecule `CCOC(=O)C1CCN(Cc2nnc(-c3cccc(Br)c3)o2)CC1`, the Potency entry was “inactive”. Regarding `Cn1c(CCN2CCCCCC2)nc2cc(NC(=O)Nc3ccccc3)ccc21`, the Potency was 23.1 µM (active). On to `O=C(CN1CCOCC1)Nc1c(Cl)cc(Cl)cc1Cl`, for which the Potency result is “inactive”. The entry for `COC(=O)c1cc(C(=O)OCC(=O)Nc2cc(C)on2)cc([N+](=O)[O-])c1` is “inactive”; for `O=C(COC(=O)c1ccc[nH]c1=O)Nc1ccc2c(c1)OC(F)(F)O2` it is “inactive”; for `Nc1ccc(C(=O)N2CCN(S(=O)(=O)c3ccc(Cl)cc3)CC2)cc1[N+](=O)[O-]` it is “inactive”. Turning to `CCC(=O)N1CCc2cc(Br)cc(S(=O)(=O)CCC(=O)NCc3ccccc3OC)c21`, the Potency entry was “inactive”. For `O=C(CN1C(=O)NC2(CCOc3ccccc32)C1=O)Nc1cccc([N+](=O)[O-])c1` (stereo unspecified), the Potency was 20.6 µM (active).
